Measured values as given in PubChem BioAssay.

test system: Plasmodium falciparum Sir2 (PF13_0152, Sir2A); experiment: pfSir2 binders on small-molecule microarrays, primary screen, biochemical, small-molecule microarray, 635 nm fluorescence (AID 1098); settings: small-molecule microarray binding, fluorescence 635 nm; higher = more signal;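 also: score merges spot fluorescence intensity with its signal-to-noise ratio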

| Compound | composite z-score |
| --- | --- |
| CCOC(=O)[C@H](Cc1ccccc1)NC(=O)CCC1CC(OC(=O)NCc2cccc3ccccc23)CC2(CCCC(COC(=O)NCc3ccc4c(c3)OCO4)O2)O1 (some centres undefined) | 0.216 |
| CCCC[C@H]1CN2[C@@H](CC[C@@H](C)[C@@H]2c2ccc(Br)cc2)C(=O)O1 | 0.801 |
| CCOC(=O)[C@H](CC(C)C)NC(=O)CCC1CC(OC(=O)NCc2ccc3c(c2)OCO3)CC2(CCCC(COC(=O)NCCOc3ccccc3)O2)O1 (some centres undefined) | 0.543 |
| CCOC(=O)NN=C1C[C@@H](O)[C@@H](O)[C@@H]2[C@@H]3C(=O)N(CC)C(=O)[C@@H]3CC[C@H]12 | -0.04 |
| COc1ccc(COC(=O)NN=C2C[C@@H](O)[C@@H](O)[C@@H]3[C@@H]4C(=O)N([C@@H](C)c5ccccc5)C(=O)[C@@H]4CC[C@@H]23)cc1 | 0.397 |
| CCN1C(=O)[C@H]2[C@H]3[C@H](O)[C@H](O)CC(=NO[C@H](C)c4cn([C@@H]5COC[C@H]5O)nn4)[C@@H]3CC[C@H]2C1=O | -0.428 |
| C[C@@H]1CC[C@H]2C(=O)O[C@@H](COc3ccc(C(C)(C)C)cc3)CN2[C@H]1c1ccc(Br)cc1 | 0.418 |
| CO[C@H]1COC(=O)CC=C[C@@H](C)COC(=O)[C@H]2CCCN2C(=O)CC=C[C@H]1C | 1.3 |
| CC(CCN1CCCc2nc(C)c(C)cc21)=NO[C@@H](C)c1cn([C@H](CO)Cc2ccccc2)nn1 | 0.531 |
